Measured values published in PubChem BioAssay (NCATS).
Records with an inconclusive call do not appear. Where a call stands in place of a potency, no number is given. Calls of active or inactive are those of the source. Calls come from the whole dose curve; as a rule, active = well fitted curve in the direction sought with a large enough effect; inconclusive = small, poorly fitted or top-dose-only effect, or another doubt; inactive = no such curve, though single readings can be large; an effect the other way counts as inactive or inconclusive.

Tests used:
[1] = molecular target: Tyrosine-protein phosphatase non-receptor type substrate 1 (Homo sapiens) + Leukocyte surface antigen CD47 (Homo sapiens) (UniProt P78324+Q08722); experiment: CD47-SIRPalpha protein protein interaction - Alpha assay qHTS validation (AID 1347059);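 note: bead proximity luminescence from CD47 binding SIRPalpha after compound preincubation with SIRPalpha; potency is the fitted concentration of half-maximal effect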
How it was run: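 Soluble extracellular domains: Avi-tag biotinylated SIRPalpha (25 nM) preincubated 30 min RT with compound, then 6His-CD47 (12.5 nM) 30 min; Ni-NTA acceptor and streptavidin donor beads (10 ug/mL) 30 min, AlphaScreen read. PBS pH 7.4, 0.05% IGEPAL.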

[2] = molecular target: Parathyroid hormone/parathyroid hormone-related peptide receptor (Homo sapiens) (UniProt Q03431); experiment: qHTS for PTHR1 Agonists: Optimization Screen against the NCGC LOPAC library (AID 1347079);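 note: GloSensor cAMP luminescence in HEK-293 GP2 cells expressing human PTHR1 with IBMX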
Chain of Parathyroid hormone/parathyroid hormone-related peptide receptor (Homo sapiens) (Q03431 whole entry, looked up): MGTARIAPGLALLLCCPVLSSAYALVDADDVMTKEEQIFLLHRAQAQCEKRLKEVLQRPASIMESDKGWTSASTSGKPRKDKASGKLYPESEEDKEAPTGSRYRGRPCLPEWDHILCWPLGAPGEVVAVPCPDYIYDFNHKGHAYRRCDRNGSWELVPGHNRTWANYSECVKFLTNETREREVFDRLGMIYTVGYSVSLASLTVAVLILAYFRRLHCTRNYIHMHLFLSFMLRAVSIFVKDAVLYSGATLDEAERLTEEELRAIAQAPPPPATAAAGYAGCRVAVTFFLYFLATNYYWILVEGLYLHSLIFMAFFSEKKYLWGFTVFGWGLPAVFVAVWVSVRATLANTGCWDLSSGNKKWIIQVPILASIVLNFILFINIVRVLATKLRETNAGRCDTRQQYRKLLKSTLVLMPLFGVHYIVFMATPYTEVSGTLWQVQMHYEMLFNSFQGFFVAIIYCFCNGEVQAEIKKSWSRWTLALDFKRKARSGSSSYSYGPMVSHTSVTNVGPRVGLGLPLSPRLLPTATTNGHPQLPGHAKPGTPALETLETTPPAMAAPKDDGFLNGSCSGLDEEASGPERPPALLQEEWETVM
How it was run: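 Compounds were tested across a qHTS titration. PTHR1-expressing GP2 cells report cAMP rises via GloSensor luminescence after 1 hr compound exposure at 37C with IBMX present.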

[3] = molecular target: N-terminal Xaa-Pro-Lys N-methyltransferase 1 (Homo sapiens) (UniProt Q9BV86); experiment: qHTS Assay for Inhibitors of N-terminal methyltransferase 1 (NTMT1): LOPAC validation of the NTMT1 SAHH-coupled ThioGlo3 Assay (AID 1347143); note: potency is the fitted concentration of half-maximal effect; nearly all actives have a fitted effect of over 70% in size
Chain of N-terminal Xaa-Pro-Lys N-methyltransferase 1 (Homo sapiens) (Q9BV86 whole entry, looked up): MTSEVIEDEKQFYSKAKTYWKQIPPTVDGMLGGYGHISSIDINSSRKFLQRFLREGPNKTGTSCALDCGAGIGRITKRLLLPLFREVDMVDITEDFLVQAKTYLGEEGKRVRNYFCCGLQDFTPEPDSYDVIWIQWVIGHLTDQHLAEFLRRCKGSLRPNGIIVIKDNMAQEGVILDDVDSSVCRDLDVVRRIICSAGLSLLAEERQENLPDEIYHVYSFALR
How it was run: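 Fluorescence read-out (excitation 340nm, emission 450nm) of SAH-derived thiol, measured via SAHH coupling and ThioGlo3, taken immediately and after a 30 min room-temperature reaction, then normalized to the background read. Enzyme: NTMT1 at 125nM; cofactor SAM 100uM in the added reagent.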

[4] = system: Zika virus NS2B-NS3 protease (unlinked); experiment: Optimization of GU AMC qHTS for Zika virus inhibitors: Unlinked NS2B-NS3 protease assay (AID 1347151); note: potency is the fitted concentration of half-maximal effect; nearly all actives have a fitted effect of over 80% in size
How it was run: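 Noncovalent complex of NS2B hydrophilic domain and NS3 protease domain, 25 nM final, in 10 mM Tris-HCl pH 8.0, 0.01% Tween 20. AMC fluorescence change over 15 min at room temperature was fitted to a 4-parameter Hill equation.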

[5] = Confirmatory screen GU Rhodamine qHTS for Zika virus inhibitors qHTS (AID 1347157); note: potency is the fitted concentration of half-maximal effect; nearly all actives have a fitted effect of over 70% in size
How it was run: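 Percent inhibition derives from the 15-min fluorescence change (ex 480, em 540 nm), normalized to no-enzyme and no-inhibitor wells. Reactions contained 25 nM NS2B-NS3 complex and 1.5 microM substrate in 10 mM Tris-HCl pH 8.0.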

[6] = ZIKV-mCherry secondary qHTS for Zika virus inhibitors (AID 1347158); note: potency is the fitted concentration of half-maximal effect
How it was run: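 After overnight seeding at 37 °C, Vero cells receive compound and then ZIKV-mCherry (MOI 1). Following 48-72 h infection, cells are fixed, counterstained with Hoechst, and imaged; percent infected cells is derived from an mCherry intensity cut-off of 450 RFU.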

[7] = Confirmatory screen NINDS Rhodamine qHTS for Zika virus inhibitors (AID 1347161); note: potency is the fitted concentration of half-maximal effect; nearly all actives have a fitted effect of over 60% in size
How it was run: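 Percent inhibition, normalized to uninhibited and enzyme-free controls, is fitted to a 4-parameter Hill equation. Fluorescence change comes from a 15-min cleavage of 1.5 microM bis-peptide Rhodamine110 substrate by 25 nM linked NS2B-NS3 at room temperature.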

[8] = system: Zika virus NS2B-NS3 protease (linked); experiment: 384 well plate NINDS AMC confirmatory qHTS for Zika virus inhibitors (AID 1347163); note: potency is the fitted concentration of half-maximal effect; nearly all actives have a fitted effect of over 50% in size
How it was run: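 Linked protease 5/30/60 nM final; cpds up to 1 mM final, ~15 min preinc. Substrate Ac-VKTGKR-AMC 30 microM final. RT, dark, 25 min; FI ex 355/em 460; normalized to no-enzyme/no-inhibitor ctrls.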

[9] = system: Zika virus NS2B-NS3 protease (linked construct); experiment: 384 well plate NINDS Rhodamine confirmatory qHTS for Zika virus inhibitors (AID 1347164);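 note: fluorescence from protease cleavage of Ac-LKRR-rhodamine 110 substrate; top concentration of the series differs between compounds; nearly all actives have a fitted effect of over 65% in size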
How it was run: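 Linked protease at a final 5 nM, 30 nM or 60 nM was preincubated ~15 min with compounds, then given 10 microM Ac-LKRR-Rhodamine 110. Fluorescence (ex 485/em 538 nm) after 25 min in the dark at room temperature.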

[10] = molecular target: Lysine-specific demethylase 5B (Homo sapiens) (UniProt Q9UGL1); experiment: Optimization screen for KDM5B Histone Demethylases FDH coupled qHTS against the LOPAC library (AID 1347166)
Chain of Lysine-specific demethylase 5B (Homo sapiens) (Q9UGL1 whole entry, looked up): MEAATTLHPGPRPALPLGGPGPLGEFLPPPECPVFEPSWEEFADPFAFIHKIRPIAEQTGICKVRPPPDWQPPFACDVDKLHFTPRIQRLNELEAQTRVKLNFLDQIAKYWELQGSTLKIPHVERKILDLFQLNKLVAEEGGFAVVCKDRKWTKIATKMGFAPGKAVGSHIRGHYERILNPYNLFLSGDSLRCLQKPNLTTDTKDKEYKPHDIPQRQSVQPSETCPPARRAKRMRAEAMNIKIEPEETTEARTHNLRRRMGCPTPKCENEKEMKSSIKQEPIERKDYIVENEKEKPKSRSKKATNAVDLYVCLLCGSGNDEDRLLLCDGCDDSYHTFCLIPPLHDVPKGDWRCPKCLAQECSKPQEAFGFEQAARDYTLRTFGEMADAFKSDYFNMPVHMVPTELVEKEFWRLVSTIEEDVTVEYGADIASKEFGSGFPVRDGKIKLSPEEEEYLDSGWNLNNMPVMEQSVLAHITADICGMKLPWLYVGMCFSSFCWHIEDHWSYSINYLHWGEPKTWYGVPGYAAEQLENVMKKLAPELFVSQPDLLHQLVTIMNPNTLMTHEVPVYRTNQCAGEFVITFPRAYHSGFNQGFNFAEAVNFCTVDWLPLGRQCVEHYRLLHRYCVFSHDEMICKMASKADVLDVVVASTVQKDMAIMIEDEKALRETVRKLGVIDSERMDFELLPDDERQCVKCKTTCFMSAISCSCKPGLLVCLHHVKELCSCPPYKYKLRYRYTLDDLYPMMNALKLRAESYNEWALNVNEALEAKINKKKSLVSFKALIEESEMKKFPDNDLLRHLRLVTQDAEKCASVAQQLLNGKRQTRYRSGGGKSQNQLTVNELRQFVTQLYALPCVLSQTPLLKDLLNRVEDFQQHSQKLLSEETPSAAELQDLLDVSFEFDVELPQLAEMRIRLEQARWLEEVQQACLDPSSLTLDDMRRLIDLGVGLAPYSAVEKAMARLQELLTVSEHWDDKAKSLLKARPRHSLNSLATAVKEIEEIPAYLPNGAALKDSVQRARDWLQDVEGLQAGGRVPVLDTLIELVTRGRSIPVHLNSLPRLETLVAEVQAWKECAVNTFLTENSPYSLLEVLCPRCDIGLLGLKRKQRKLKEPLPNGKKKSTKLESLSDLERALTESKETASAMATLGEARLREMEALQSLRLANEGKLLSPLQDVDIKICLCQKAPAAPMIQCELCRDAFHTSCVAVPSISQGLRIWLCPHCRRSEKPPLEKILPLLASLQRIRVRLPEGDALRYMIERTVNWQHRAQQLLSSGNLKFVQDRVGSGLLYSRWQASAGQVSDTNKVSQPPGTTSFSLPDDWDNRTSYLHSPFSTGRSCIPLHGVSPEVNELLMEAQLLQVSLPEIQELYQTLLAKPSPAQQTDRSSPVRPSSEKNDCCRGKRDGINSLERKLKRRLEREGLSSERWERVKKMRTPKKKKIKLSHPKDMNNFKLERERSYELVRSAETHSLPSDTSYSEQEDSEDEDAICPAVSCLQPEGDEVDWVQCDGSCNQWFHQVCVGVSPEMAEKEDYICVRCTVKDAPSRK
How it was run: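 KDM5BDeltaAP (200nM final) preincubated 10 min with compound, then 12.5uM H3K4Me3, 25uM a-ketoglutarate, ascorbate, Fe(II), NAD+ and FDH added; 50mM HEPES pH 7.5, 0.01% Tween-20. NADH fluorescence (340/450 nm) change over 30 min, room temperature.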

[11] = Tertiary RLuc qRT-PCR qHTS assay for Zika virus inhibitors (AID 1347169); note: top concentration of the series differs between compounds; nearly all actives have a fitted effect of over 55% in size
How it was run: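 Vero cells (1,000 per well) plated overnight at 37 degrees C, treated with compound in DMSO, then infected with recombinant ZIKV-RLuc (Cambodian) at MOI 1-2 for 48-72 hrs. Live-cell Renilla luciferase substrate added; luminescence read after 1-1.5 hrs.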

[12] = qHTS to identify inhibitors of the type 1 interferon - major histocompatibility complex class I in skeletal muscle: primary screen against the NCATS LOPAC collection (AID 1347405);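 note: lytic HiBiT luminescence reporting HLA-B protein level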
How it was run: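 Cells: C25cl48 human myoblasts, HiBiT-tagged HLA-B*08:01, stimulated with IFN-beta 4.0 ng/ml. Compounds are titrated 1:4.3 over 7 points from 46 uM final and incubated 24 hrs; endogenous MHC class I is quantified by HiBiT lytic luminescence.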

[13] = qHTS for inhibitors of adenylyl cyclases using a fission yeast platform: a pilot screen against the NCATS LOPAC library (AID 1347410)
How it was run: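 S. pombe CHP2027 (AC9-GNAS-PDE4D2) carrying a PKA-repressed fbp1-GFP reporter was exposed to LOPAC compounds (final up to 57 µM) for 18 h at 30C in the dark, in EMM with histidine, lysine and uracil; GFP gain-of-signal read by laser scanning cytometry.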

[14] = Validation qHTS assay for inhibitors of Activation Induced Cytidine Deaminase (AID): UDG Counterscreen signal (AID 1347427)
How it was run: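 Counterscreen read of UDG activity (2 U/mL, 4/3x) in the FRET deamination format with AID (1 uM, 4/3x), DJC20/DJC23 substrates (250 nM, 4x), 4 h at room temperature. NaOH stop, fluorescence at 560 ex/665 em.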

[15] = molecular target: Single-stranded DNA cytosine deaminase (Homo sapiens) (UniProt Q9GZX7); experiment: Validation qHTS assay for inhibitors of Activation Induced Cytidine Deaminase (AID): AID signal (AID 1347429); note: potency is the fitted concentration of half-maximal effect
Chain of Single-stranded DNA cytosine deaminase (Homo sapiens) (Q9GZX7 whole entry, looked up): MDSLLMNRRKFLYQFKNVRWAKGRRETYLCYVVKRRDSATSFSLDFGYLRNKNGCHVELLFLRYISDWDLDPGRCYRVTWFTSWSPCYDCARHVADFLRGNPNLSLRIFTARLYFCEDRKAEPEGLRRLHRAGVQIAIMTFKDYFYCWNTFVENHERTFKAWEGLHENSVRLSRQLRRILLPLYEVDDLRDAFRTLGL
How it was run: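 In this coupled qHTS, AID deaminates a FRET-labelled ssDNA substrate in the presence of UDG over 4 hr at room temperature. Compounds span up to 114 uM final.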

[16] = Primary qHTS for inhibitors of La Crosse Virus (LACV) - induced cell death in SH-SY5Y cells (AID 1508616);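 note: top concentration of the series differs between compounds; higher means more rescue of cells from virus-induced death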
How it was run: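 Readout was luminescence from ATPLite 1step added after a 6-day LACV infection (0.01 MOI) of SH-SY5Y cells that had received pin-transferred compound 24 hr after seeding.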

[17] = Primary qHTS for small molecule stabilizers of the endoplasmic reticulum resident proteome: Secreted ER Calcium Modulated Protein (SERCaMP) assay (AID 1508630)
How it was run: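 GLuc-SERCaMP-expressing SH-SY5Y cells, pretreated 16 h with compound, are challenged with thapsigargin to empty ER calcium stores; after 4 h, coelenterazine is added directly to the medium and luminescence is imaged.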

Papain (Carica papaya) = Papain (Carica papaya) (UniProt P00784); experiment: Primary qHTS assay for inhibitors of the protease papain (AID 1645873);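 note: papain turnover of Z-FR-AMC read as the AMC fluorescence gain over 10 min; potency is the fitted concentration of half-maximal effect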
Chain of Papain (Carica papaya) (P00784 whole entry, looked up): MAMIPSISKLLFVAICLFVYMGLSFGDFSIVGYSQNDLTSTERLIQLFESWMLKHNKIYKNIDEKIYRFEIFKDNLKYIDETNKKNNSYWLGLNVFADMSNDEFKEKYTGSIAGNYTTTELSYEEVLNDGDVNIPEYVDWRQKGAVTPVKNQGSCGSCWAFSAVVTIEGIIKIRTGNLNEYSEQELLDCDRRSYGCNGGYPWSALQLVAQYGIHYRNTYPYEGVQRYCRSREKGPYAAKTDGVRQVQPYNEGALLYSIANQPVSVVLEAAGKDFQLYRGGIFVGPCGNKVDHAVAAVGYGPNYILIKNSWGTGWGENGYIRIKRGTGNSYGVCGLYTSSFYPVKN

[18] = molecular target: Rap guanine nucleotide exchange factor 3 (Homo sapiens) (UniProt O95398); experiment: Confirmatory qHTS for antagonist of cAMP-regulated guanine nucleotide exchange factor 3 (EPAC1) (AID 1645880); note: potency is the fitted concentration of half-maximal effect; nearly all actives have a fitted effect of over 55% in size
Chain of Rap guanine nucleotide exchange factor 3 (Homo sapiens) (O95398 whole entry, looked up): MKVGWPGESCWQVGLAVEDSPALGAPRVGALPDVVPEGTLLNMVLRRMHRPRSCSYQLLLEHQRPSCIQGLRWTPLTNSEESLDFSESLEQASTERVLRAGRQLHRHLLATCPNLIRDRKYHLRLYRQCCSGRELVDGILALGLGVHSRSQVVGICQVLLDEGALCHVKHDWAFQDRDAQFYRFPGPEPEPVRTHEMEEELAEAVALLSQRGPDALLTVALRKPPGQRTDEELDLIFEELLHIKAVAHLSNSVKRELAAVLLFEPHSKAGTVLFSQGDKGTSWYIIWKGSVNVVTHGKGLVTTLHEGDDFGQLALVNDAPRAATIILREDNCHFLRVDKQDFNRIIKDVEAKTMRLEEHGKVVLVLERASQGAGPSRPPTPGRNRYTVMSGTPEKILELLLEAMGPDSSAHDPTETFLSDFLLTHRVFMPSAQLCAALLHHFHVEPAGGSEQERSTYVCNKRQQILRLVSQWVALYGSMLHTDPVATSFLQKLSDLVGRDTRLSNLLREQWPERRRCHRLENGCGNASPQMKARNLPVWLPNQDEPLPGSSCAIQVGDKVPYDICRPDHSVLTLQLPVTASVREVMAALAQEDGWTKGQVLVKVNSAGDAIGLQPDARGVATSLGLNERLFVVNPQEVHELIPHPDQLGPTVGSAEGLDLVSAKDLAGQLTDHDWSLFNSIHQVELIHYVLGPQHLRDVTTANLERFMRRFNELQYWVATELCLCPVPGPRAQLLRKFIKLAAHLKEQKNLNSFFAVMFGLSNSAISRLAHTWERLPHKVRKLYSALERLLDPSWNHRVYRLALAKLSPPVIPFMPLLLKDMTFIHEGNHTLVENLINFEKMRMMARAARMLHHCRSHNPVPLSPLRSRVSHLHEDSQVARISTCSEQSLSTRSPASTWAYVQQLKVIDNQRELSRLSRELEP
How it was run: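 Nucleotide exchange uses 100 nM EPAC1, 250 nM RAP1B-BODIPY-GDP and 50 uM GDP, with compounds in a concentration-titration series. After 5 min at room temperature, fluorescence (480 nm ex/540 nm em) is read every 5 min for 30 min. Data are normalized to control ATA and DMSO.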

[19] = molecular target: Rap guanine nucleotide exchange factor 3 (Homo sapiens) (UniProt O95398); experiment: Confirmatory qHTS for agonist of cAMP-regulated guanine nucleotide exchange factor 3 (EPAC1) (AID 1645881);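 note: EPAC1 catalysed release of BODIPY-GDP from Rap1B seen as fluorescence loss; nearly all actives have a fitted effect of over 75% in size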
[20] = molecular target: Rap guanine nucleotide exchange factor 4 (Homo sapiens) (UniProt Q8WZA2); experiment: Confirmatory qHTS for agonist of cAMP-regulated guanine nucleotide exchange factor 4 (EPAC2) (AID 1645884);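 note: nucleotide exchange releases bodipy-GDP from Rap1 and this lowers its fluorescence; nearly all actives have a fitted effect of over 65% in size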
Chain of Rap guanine nucleotide exchange factor 4 (Homo sapiens) (Q8WZA2 whole entry, looked up): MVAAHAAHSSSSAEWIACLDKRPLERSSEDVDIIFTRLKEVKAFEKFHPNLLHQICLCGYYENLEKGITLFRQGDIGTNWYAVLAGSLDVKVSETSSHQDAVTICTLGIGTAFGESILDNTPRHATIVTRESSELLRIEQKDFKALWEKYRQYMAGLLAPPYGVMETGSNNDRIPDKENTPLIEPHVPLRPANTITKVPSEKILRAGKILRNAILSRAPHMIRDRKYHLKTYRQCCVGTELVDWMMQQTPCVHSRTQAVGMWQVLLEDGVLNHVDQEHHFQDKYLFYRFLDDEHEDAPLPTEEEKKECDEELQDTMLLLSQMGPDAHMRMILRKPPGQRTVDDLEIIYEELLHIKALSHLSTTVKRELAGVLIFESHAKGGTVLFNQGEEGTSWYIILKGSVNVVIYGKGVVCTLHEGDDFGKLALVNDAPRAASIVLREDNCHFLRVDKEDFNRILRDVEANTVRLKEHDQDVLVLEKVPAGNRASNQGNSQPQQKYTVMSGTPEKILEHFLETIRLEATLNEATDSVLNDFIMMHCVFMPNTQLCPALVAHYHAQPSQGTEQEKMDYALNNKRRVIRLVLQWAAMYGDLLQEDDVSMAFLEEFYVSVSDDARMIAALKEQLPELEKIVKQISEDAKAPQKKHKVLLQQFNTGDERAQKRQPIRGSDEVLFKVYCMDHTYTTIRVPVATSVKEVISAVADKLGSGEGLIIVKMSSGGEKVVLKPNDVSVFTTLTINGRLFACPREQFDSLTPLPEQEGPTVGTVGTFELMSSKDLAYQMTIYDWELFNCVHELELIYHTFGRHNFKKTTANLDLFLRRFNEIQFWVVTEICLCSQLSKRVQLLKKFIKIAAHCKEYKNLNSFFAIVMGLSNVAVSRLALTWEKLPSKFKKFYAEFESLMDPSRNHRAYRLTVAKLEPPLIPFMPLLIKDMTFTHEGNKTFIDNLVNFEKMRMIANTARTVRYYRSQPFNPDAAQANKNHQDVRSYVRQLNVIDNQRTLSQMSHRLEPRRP

[21] = molecular target: Rap guanine nucleotide exchange factor 4 (Homo sapiens) (UniProt Q8WZA2); experiment: Confirmatory qHTS for antagonist of cAMP-regulated guanine nucleotide exchange factor 4 (EPAC2) (AID 1645885); note: potency is the fitted concentration of half-maximal effect; nearly all actives have a fitted effect of over 25% in size
[22] = molecular target: Glutathione peroxidase 1 (Homo sapiens) (UniProt P07203); experiment: Primary qHTS Assay for Inhibitors of Recombinant Selenoprotein Glutathione Peroxidase 1 (GPX1) (AID 1845191); note: nearly all actives have a fitted effect of over 65% in size
Chain of Glutathione peroxidase 1 (Homo sapiens) (P07203 whole entry, looked up): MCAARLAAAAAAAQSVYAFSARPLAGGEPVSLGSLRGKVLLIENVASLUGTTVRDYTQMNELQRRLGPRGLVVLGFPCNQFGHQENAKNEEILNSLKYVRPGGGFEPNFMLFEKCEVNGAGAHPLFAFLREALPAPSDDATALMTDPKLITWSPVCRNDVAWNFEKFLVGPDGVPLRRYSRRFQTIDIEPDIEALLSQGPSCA
How it was run: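 Recombinant GPX1 (10 nM final) was preincubated with compound for 30 min at room temperature, then reacted with 1 mM GSH, 0.5 mM CHP, 0.5 mM NADPH and 100 nM glutathione reductase; NADPH fluorescence (340/450 nm) was read at 0 and 15 min.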

Compound: Nc1c(S(=O)(=O)O)cc(Nc2ccc(Nc3nc(Cl)nc(Nc4ccc(S(=O)(=O)O)cc4)n3)c(S(=O)(=O)O)c2)c2c1C(=O)c1ccccc1C2=O
- Potency [1]: 11.7 µM (active)
- outcome [2]: inactive
- Potency [3]: 44.7 µM (active)
- Potency [4]: 10.6 µM (active)
- Potency [5]: 2.24 µM (active)
- Potency [6]: 8.91 µM (active)
- Potency [7]: 2 µM (active)
- Potency [8]: 10 µM (active)
- Potency [9]: inactive
- outcome [10]: inactive
- Potency [11]: inactive
- Potency [12]: inactive
- outcome [13]: inactive
- outcome [14]: inactive
- Potency [15]: 28.2 µM (active)
- outcome [16]: inactive
- Potency [17]: inactive
- Potency (Papain (Carica papaya)): 1.78 µM (active)
- Potency [18]: 9.93 µM (active)
- outcome [19]: inactive
- outcome [20]: inactive
- Potency [21]: 22.1 µM (active)
- Potency [22]: inactive
